The source of these data is PubChem BioAssay (NCATS).

For assay [1], the target named is Cytochrome P450 2D6 (Homo sapiens) (UniProt P10635). Briefly: Cytochrome P450 family 2 subfamily D member 6 (CYP2D6) small molecule antagonists: luciferase biochemical (cell-free) qHTS assay (AID 1645840). Also: nearly all actives have a fitted effect of over 55% in size. Also: potency is read from the fitted curve at half-maximal effect. Put shortly:
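P450-Glo luminescent screen: recombinant CYP2D6 enzyme–proluciferin substrate mix preincubated with compound 10 min at room temperature, then NADPH regeneration added for 1 h at room temperature. Detection reagent added for 20 min; luciferin light read as relative luminescence units.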
Background: qHTS replaces the single test concentration by a dilution series.

The target of assay [2] is Cytochrome P450 2C9 (Homo sapiens) (UniProt P11712). The assay can be described thus: Cytochrome P450 family 2 subfamily C member 9 (CYP2C9) small molecule antagonists: luciferase biochemical (cell-free) qHTS assay (AID 1645842). Also: nearly all actives have a fitted effect of over 55% in size. Also: potency is read from the fitted curve at half-maximal effect. Put shortly: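 Luminescence, after 20 min with luciferin detection reagent, reflected CYP2C9 turnover during a 1 h NADPH-driven reaction at 37C. Enzyme-substrate mix contained 0.4% bovine serum albumin and was preincubated with compound 10 min at room temperature.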
Chain of Cytochrome P450 2C9 (Homo sapiens) (P11712 whole entry, looked up): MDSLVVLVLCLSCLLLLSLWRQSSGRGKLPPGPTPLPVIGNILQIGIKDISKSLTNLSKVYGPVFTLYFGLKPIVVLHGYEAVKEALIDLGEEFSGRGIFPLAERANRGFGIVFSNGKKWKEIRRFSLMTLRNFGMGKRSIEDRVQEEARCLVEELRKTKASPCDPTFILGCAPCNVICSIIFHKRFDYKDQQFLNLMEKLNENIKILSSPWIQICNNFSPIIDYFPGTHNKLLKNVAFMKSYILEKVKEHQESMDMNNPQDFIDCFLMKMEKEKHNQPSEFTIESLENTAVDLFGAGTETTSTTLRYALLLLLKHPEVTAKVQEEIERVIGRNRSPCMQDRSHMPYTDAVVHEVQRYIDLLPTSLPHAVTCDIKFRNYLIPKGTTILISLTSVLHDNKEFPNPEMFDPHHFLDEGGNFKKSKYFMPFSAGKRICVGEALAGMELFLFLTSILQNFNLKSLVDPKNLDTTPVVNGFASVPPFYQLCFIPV

For assay [3], the target named is Cytochrome P450 3A4 (Homo sapiens) (UniProt P08684). The assay can be described thus: Cytochrome P450 family 3 subfamily A member 4 (CYP3A4) small molecule antagonists: luciferase qHTS assay (AID 1645841). Also: nearly all actives have a fitted effect of over 45% in size. Also: potency is read from the fitted curve at half-maximal effect. In short, it runs like this: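 P450-Glo CYP3A4 enzyme with proluciferin substrate preincubated 10 min with compound at room temperature, then NADPH regeneration 1 h. Luciferin detection reagent added for 20 min; luminescence recorded. Ketoconazole positive control.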
Chain of Cytochrome P450 3A4 (Homo sapiens) (P08684 whole entry, looked up): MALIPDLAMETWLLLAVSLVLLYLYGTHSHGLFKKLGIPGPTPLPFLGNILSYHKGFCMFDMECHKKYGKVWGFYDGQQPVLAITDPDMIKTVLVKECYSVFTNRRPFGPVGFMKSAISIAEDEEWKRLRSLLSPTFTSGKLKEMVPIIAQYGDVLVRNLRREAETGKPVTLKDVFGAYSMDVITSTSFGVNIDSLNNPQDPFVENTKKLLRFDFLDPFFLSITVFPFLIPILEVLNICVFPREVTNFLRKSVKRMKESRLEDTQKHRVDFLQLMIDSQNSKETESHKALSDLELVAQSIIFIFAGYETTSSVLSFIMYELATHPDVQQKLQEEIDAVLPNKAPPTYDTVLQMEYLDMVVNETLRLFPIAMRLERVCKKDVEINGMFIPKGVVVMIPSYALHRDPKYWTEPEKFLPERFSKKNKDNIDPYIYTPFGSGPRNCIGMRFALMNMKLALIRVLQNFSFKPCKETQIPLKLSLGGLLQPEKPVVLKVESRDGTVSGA

The nature of assay [4]: Primary qHTS for inhibitors of nuclear receptor binding SET domain protein 2 (NSD2) in an isogenic RCH-ACV NSD2 p.E1099K mutant (9B) (AID 1645876; active = well fitted curve in the direction sought with a large enough effect; an effect the other way counts as inactive or inconclusive; also: nearly all actives have a fitted effect of over 70% in size).
Assay [5] is described as follows: Primary qHTS for inhibitors of nuclear receptor binding SET domain protein 2 (NSD2) in an RCH-ACV wild type WT cells (2C) (AID 1645877; active = well fitted curve in the direction sought with a large enough effect; an effect the other way counts as inactive or inconclusive; also: nearly all actives have a fitted effect of over 70% in size).
Assay [6] concerns the target N-terminal Xaa-Pro-Lys N-methyltransferase 1 (Homo sapiens) (UniProt Q9BV86). Briefly: Confirmatory qHTS for Inhibitors of N-terminal methyltransferase 1 (NTMT1): MTaseGlo Assay (AID 1645874; active = well fitted curve in the direction sought with a large enough effect; an effect the other way counts as inactive or inconclusive;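 also: luminescence from SAH made as NTMT1 methylates SPKRIA peptide using SAM; series mostly up to about 100 µM; nearly all actives have a fitted effect of over 65% in size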). Put shortly:
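Luminescent MTase-Glo read-out of SAH. 125 nM NTMT1, 100 uM SAM, 1 uM SPKRIA substrate, 30 min RT reaction after 15 min compound preincubation. Normalized to no-enzyme and DMSO controls; Hill fit.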

Inconclusive results are not listed. Active and inactive are the calls of the source. Unless noted, calls follow the shape of the dose curve; as a rule, active = well fitted curve in the direction sought with a large enough effect in the repeat runs; inconclusive = weak or mixed curves; inactive = no such curve, though single readings can be large; an effect the other way counts as inactive or inconclusive.

Chain of Cytochrome P450 2D6 (Homo sapiens) (P10635 whole entry, looked up): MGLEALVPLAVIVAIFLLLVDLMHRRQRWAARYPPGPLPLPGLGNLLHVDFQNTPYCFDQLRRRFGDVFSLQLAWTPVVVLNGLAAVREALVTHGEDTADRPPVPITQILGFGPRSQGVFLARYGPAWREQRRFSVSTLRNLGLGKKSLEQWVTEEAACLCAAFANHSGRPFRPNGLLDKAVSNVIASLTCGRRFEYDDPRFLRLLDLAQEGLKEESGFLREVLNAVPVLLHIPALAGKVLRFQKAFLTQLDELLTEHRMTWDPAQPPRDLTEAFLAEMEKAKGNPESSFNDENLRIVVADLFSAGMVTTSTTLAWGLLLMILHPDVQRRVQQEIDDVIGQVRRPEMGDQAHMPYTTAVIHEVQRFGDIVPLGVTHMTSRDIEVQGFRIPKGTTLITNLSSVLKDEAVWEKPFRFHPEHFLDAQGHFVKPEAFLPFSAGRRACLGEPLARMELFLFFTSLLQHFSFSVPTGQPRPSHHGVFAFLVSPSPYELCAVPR
Chain of N-terminal Xaa-Pro-Lys N-methyltransferase 1 (Homo sapiens) (Q9BV86 whole entry, looked up): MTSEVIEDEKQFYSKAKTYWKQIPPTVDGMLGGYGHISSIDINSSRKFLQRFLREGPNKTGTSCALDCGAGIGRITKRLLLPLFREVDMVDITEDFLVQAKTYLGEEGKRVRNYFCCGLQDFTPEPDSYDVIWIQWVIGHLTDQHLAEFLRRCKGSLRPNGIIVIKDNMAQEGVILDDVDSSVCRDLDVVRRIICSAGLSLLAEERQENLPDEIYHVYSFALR

With `c1ccc(Nc2nc3c(s2)CCCc2[nH]ncc2-3)nc1`, the Potency in assay [1] is 26.8 µM (active).

For the compound `O=C1C[C@@H](c2ccc(O)cc2)Oc2cc(O)ccc21`, the Potency result in assay [1] was “inactive”. Moreover, the Potency in assay [2] is 12 µM (active).

For the compound `Nc1nc(N)c2nc(CNc3ccc(C(=O)N[C@@H](CCC(=O)O)C(=O)O)cc3)cnc2n1`, the Potency entry in assay [1], in assay [3] and in assay [2] was “inactive” in each case.

On to `CCCCN(CCCC)C(=O)CN1C[C@H](c2ccc3c(c2)OCO3)[C@@H](C(=O)O)[C@@H]1c1ccc(OC)cc1`, for which the Potency in assay [1] is 19 µM (active); in assay [2], 21.3 µM (active). For the same compound, the Potency entry in assay [4] and in assay [5] was “inactive” throughout.

Consider `c1ccc(C(OC2CCN(CCCc3nn[nH]n3)CC2)c2ccccc2)cc1`, for which the Potency in assay [1] was 6.01 µM (active). The Potency entry in assay [3], in assay [2], in assay [4] and in assay [5] was “inactive” throughout.

Turning to `CO[C@@H]1COCC[C@@H]1N[C@@H]1CC[C@@](C(=O)N2CCc3ncc(C(F)(F)F)cc3C2)(C(C)C)C1`, the Potency in assay [1] was 16.9 µM (active). Moreover, the Potency entry in assay [2] and in assay [4] was “inactive” each time.

As to `NC(=O)c1ncn(C2OC(CO)C(O)C2O)n1` (configuration not stated), the Potency entry in assay [1] is “inactive”.

Regarding `CCOC(=O)[C@H](CCc1ccccc1)CC1(C(=O)N[C@H]2CCc3ccccc3N(CC(=O)O)C2=O)CCCC1`, the Potency result in assay [1], in assay [2], in assay [4] and in assay [5] was “inactive” throughout.

On to `CNC1CCN(C(Cc2cccc(-c3ccncc3)c2)C(=O)c2sc3c(F)ccc(F)c3c2Cl)CC1` (configuration not stated), for which the Potency in assay [1] is 0.19 µM (active); in assay [3] it was 0.12 µM (active); in assay [2] it was 10.7 µM (active).

`COCCCNCC1COc2ccccc2O1` (configuration not stated): the Potency in assay [1] is 9.52 µM (active). In addition, the Potency result in assay [2] and in assay [4] was “inactive” each time.

With `CC[C@@H](c1ccc(F)c(F)c1)n1c(C(=O)OC)c(-c2ccno2)[nH]c1=S`, the Potency entry in assay [1] and in assay [6] was “inactive” throughout. Further, the Potency in assay [2] is 0.756 µM (active).
